Consider 31 compounds from PubChem BioAssay (NCI).

The panel holds about 83,000 compounds, 20% with a hit somewhere; the sample as a whole holds those more often.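 Method: cells in 96-well plates; compound added at one concentration; 48 h incubation; percent growth measured; values under 10 scored active.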 A number with no mark means an inactive call. Calls of active or inactive are those of the source.

Common to all, as to assay: NCI-60 one-dose screen, 48 h (100 = growth as untreated, 0 = no growth, -100 = all killed)
Holding throughout (settings): 10 µM unless noted

The test system of assay [1] is T-47D breast.
Assay [2] concerns BT-549 breast.
Assay [3] relates to MDA-MB-435 melanoma.
For assay [4], the system named is SW-620 colon.
The subject of assay [5] is MCF7 breast.
The test system of assay [6] is HCT-116 colon.
For assay [7], the system named is HCC-2998 colon.
The test system of assay [8] is KM12 colon.

With `CC(C)(C)NCCC(O)c1cc2c(Cl)cc(Cl)cc2c2cc(C(F)(F)F)ccc12` (stereo not drawn), the growth in assay [1] is -78.3% (active); in assay [2] it was 69.6%; in assay [3] it was -74.4% (active); in assay [4], -73.3% (active); in assay [5] it was -81.3% (active); in assay [6] it was -80.3% (active). The results for the growth in assay [7] and in assay [8] were -83% (active) and -90.9% (active), respectively.
`Clc1cccc(-c2cc(-c3ccc4c(c3)OCCO4)[nH]n2)c1`: the growth in assay [1] is 22% [25 µM]; in assay [2], 53.7% [25 µM]; in assay [3], -37.5% [25 µM] (active); in assay [4] it was 27.5% [25 µM]; in assay [5], 15.6% [25 µM]; in assay [6], 26.3% [25 µM]. Moreover, the growth in assay [7] was 58.1% [25 µM]; in assay [8], 25.7% [25 µM].
Take `C=C[C@@H]1C[C@H](O)Cc2c(C)cc(C)cc2N1`: the growth in assay [1] was 103%; in assay [2], 96.4%; in assay [3] it was 99.3%; in assay [4] it was 99.9%; in assay [5], 93.1%; in assay [6] it was 99.9%. Further, the values for the growth in assay [7] and in assay [8] were 94.2% and 105%, respectively.
For `O=[N+]([O-])c1cnc(Sc2ccncn2)s1`, the growth in assay [1] was -13.9% (active); in assay [2], 103%; in assay [3] it was 27.2%; in assay [4], -80.9% (active); in assay [5], 31.5%; in assay [6], -48.5% (active). The growth was 6.85% (active) in assay [7] and 75.9% in assay [8].
Turning to `Cc1nn(-c2ccc(Cl)cc2)c2ncnc(N/N=C/c3cccc([N+](=O)[O-])c3)c12`, the growth in assay [1] was 101%; in assay [2] it was 106%; in assay [3], 97.1%; in assay [4] it was 88.9%; in assay [5] it was 103%; in assay [6], 104%. The growth in assay [7] was 94.8%; in assay [8], 66.5%.
Regarding `C=CCn1cc(-c2nc3ccccc3s2)c2cc(-c3ccc4c5c(cccc35)C(=O)N(CCN3CCNCC3)C4=O)ccc21`, the growth is 82.4% in assay [1]; 91.3% in assay [2]; 90.7% in assay [3]; 26.8% in assay [4]; -65.8% (active) in assay [5]; 29.7% in assay [6]. For the same compound, the growth in assay [7] is 87.5%; in assay [8], 98.5%.
With `COc1cc(C2C3=C(COC3=O)Nc3cc4c(cc32)OCO4)cc2c1OCO2` (stereo not drawn), the growth is 51.9% in assay [1]; 25.4% in assay [2]; -20.4% (active) in assay [3]; 17.1% in assay [4]; 13.9% in assay [5]; 6.83% (active) in assay [6]. The values for the growth in assay [7] and in assay [8] were 8.39% (active) and 1.28% (active), respectively.
For `CCOC(=O)c1cc(C(=O)c2cc(OC)c(OC)c(OC)c2)n2c1ccc1ccccc12`, the growth was 11.1% in assay [1]; 66.9% in assay [2]; -54.6% (active) in assay [3]; 18.8% in assay [4]; 12.1% in assay [5]; 25.8% in assay [6]. For the same compound, the growth in assay [7] was 69.5%; in assay [8], 28.5%.
Take `COc1cc(-c2nc(-c3nc4ccc(Cl)cc4[nH]3)cc3c2[nH]c2ccccc23)cc(OC)c1OC`: the growth was 54.2% in assay [1]; 70.8% in assay [2]; 75.5% in assay [3]; 96.2% in assay [4]; 47.9% in assay [5]; 58.7% in assay [6]. Further, the values for the growth in assay [7] and in assay [8] were 68.7% and 71%, respectively.
`COc1cc(-c2nn(C(=O)NS(=O)(=O)c3ccccc3)cc2-c2ccncc2)ccc1Cl`: the growth in assay [1] was 62.6%; in assay [2] it was 53.9%; in assay [3], 85.5%; in assay [4], 112%; in assay [5], 94.6%; in assay [6], 84.6%. Further, the growth in assay [7] was 109%; in assay [8] it was 94.5%.
For the compound `CN(CCCCN(C[C@H]1Cc2ncccc2CN1)[C@H]1CCCc2cccnc21)C1CCC(F)(F)CC1`, the growth is 99.2% in assay [1]; 85.8% in assay [2]; 108% in assay [3]; 98.7% in assay [4]; 83.7% in assay [5]; 71.1% in assay [6]. The growth in assay [7] is 88.7%; in assay [8] it was 88%.
`CCN(CC)c1ccc(/C=C2\Oc3ccc(O)c(I)c3C2=O)cc1`: the growth was 55.1% in assay [1]; 54.4% in assay [2]; 16.7% in assay [3]; 43.2% in assay [4]; 26.9% in assay [5]; 33.9% in assay [6]. Besides, the results for the growth in assay [7] and in assay [8] were 97.2% and 43.3%, respectively.
Regarding `Cc1[nH]c2ccc(F)cc2c1CCNC(=O)C1CCN(C(=O)c2ccccc2)C1` (stereo not drawn), the growth is 69.5% [25 µM] in assay [1]; 94.7% [25 µM] in assay [2]; 99.3% [25 µM] in assay [3]; 102% [25 µM] in assay [4]; 90.9% [25 µM] in assay [5]; 99.7% [25 µM] in assay [6]. The results for the growth in assay [7] and in assay [8] were 106% [25 µM] and 102% [25 µM], respectively.
Turning to `C=C[C@@H]1C[C@@H]2Cc3ccccc3N1O2`, the growth in assay [1] was 110%; in assay [2], 114%; in assay [3] it was 100%; in assay [4], 102%; in assay [5], 111%; in assay [6], 101%. The growth was 114% in assay [7] and 110% in assay [8].
As for `N=C(N)c1ccc(-c2ccc(-c3ccc4ccccc4c3)s2)cc1`, the growth is 97.6% in assay [1]; 96.2% in assay [2]; 36.6% in assay [3]; 19.3% in assay [4]; 67.9% in assay [5]; 78.6% in assay [6]. Also, the growth was 100% in assay [7] and 40.7% in assay [8].
Regarding `CC(=O)Oc1cccc(S(=O)(=O)n2cc(C(=O)C(=O)Nc3ccncc3)c3ccccc32)c1`, the growth in assay [1] was 73.6%; in assay [2], 83.8%; in assay [3] it was 38.5%; in assay [4], 98%; in assay [5], 79.5%; in assay [6] it was 76.6%. Further, the results for the growth in assay [7] and in assay [8] were 84.3% and 83.6%, respectively.
Consider `O=C(Nc1ccncc1)C(=O)c1cn(S(=O)(=O)c2ccc(Br)cc2)c2ccccc12`, for which the growth in assay [1] was 41%; in assay [2], 41.1%; in assay [3] it was -3.46% (active); in assay [4] it was 18.2%; in assay [5], 19.7%; in assay [6], 14.3%. In addition, the growth in assay [7] was 72%; in assay [8], 26.2%.
Regarding `COc1cc(-c2nn(-c3cccc(NC(=O)c4ccc(N5CCOCC5)c(C(F)(F)F)c4)c3)cc2-c2ccncc2)ccc1Cl`, the growth in assay [1] is 27.5%; in assay [2], 14.3%; in assay [3], -35.1% (active); in assay [4], 25.2%; in assay [5], 8.85% (active); in assay [6], 8.35% (active). The values for the growth in assay [7] and in assay [8] were 8.82% (active) and 5.64% (active), respectively.
As for `O=C1c2c(Cl)c(Cl)c(Cl)c(Cl)c2C(=O)C2(Cl)CC=CCC12Cl` (stereo not drawn), the growth was -38.3% (active) in assay [1]; 43.6% in assay [2]; 21.5% in assay [3]; -68.7% (active) in assay [4]; -57.5% (active) in assay [5]; -90.2% (active) in assay [6]. Also, the growth in assay [7] is -43% (active); in assay [8], -6.67% (active).
For `c1cc2[nH]ncc2cc1-c1nc2ccc3[nH]ncc3c2c2c1CCC2`, the growth in assay [1] is 56.8%; in assay [2] it was 38.3%; in assay [3], -7.86% (active); in assay [4] it was 12.6%; in assay [5], 32%; in assay [6] it was 16.9%. For the same compound, the growth is 73.7% in assay [7] and 31.4% in assay [8].
With `CCCCCCCCC(C)OC(=O)c1nn(C(C)=O)c2ccccc12` (stereo not drawn), the growth in assay [1] is 88.6%; in assay [2] it was 95.4%; in assay [3], 101%; in assay [4], 103%; in assay [5] it was 90.1%; in assay [6], 97%. Also, the growth in assay [7] is 98%; in assay [8] it was 103%.
Turning to `CN(C[C@H]1Cc2c(cccc2N2CCN(c3ncccn3)CC2)CN1)[C@H]1CCCc2cccnc21`, the growth in assay [1] was 26.1%; in assay [2], 56.9%; in assay [3], 40.7%; in assay [4], 31.3%; in assay [5], 15.6%; in assay [6] it was 19.6%. Moreover, the growth in assay [7] is 53.9%; in assay [8], 43.5%.
Turning to `COc1ccc(CN2CCc3c(Sc4ccccc4)nc(N)nc3C2=O)c(OC)c1`, the growth in assay [1] is 33.9%; in assay [2] it was 23.4%; in assay [3], 60.6%; in assay [4] it was 81.2%; in assay [5], 43.7%; in assay [6], 42.7%. Further, the growth was 86.2% in assay [7] and 84.9% in assay [8].
`COc1ccc(NC(=O)c2c(Nc3ccc(OC)cc3OC)n[nH]c2N)c(OC)c1`: the growth in assay [1] was 83%; in assay [2], 93.7%; in assay [3], 95.2%; in assay [4] it was 102%; in assay [5] it was 76.4%; in assay [6], 90.1%. Also, the growth in assay [7] was 107%; in assay [8], 102%.
Consider `CCN(CC)CCCNc1nccc2ccc(Cl)cc12`, for which the growth is 106% in assay [1]; 92.8% in assay [2]; 103% in assay [3]; 104% in assay [4]; 94% in assay [5]; 84.9% in assay [6]. Moreover, the growth in assay [7] is 106%; in assay [8], 111%.
Take `CN(C)c1cccc2c(S(=O)(=O)/N=C(\N)Nc3nc4ccccc4s3)cccc12`: the growth was 39.6% in assay [1]; 47.5% in assay [2]; -11.5% (active) in assay [3]; 31% in assay [4]; 29.6% in assay [5]; 42.4% in assay [6]. Further, the figures for the growth in assay [7] and in assay [8] were 70.4% and 35.7%, respectively.
As to `Cc1cc(C(C)(C)C)ccc1S`, the growth was 91.6% in assay [1]; 105% in assay [2]; 111% in assay [3]; 98.4% in assay [4]; 86.4% in assay [5]; 103% in assay [6]. In addition, the growth in assay [7] and in assay [8] was 112% each time.
Regarding `CCC(=O)Oc1ccc(/C(=C(/C)Cc2cccc(OC)c2)c2ccc(OCCN(C)C)cc2)cc1`, the growth was 86.7% in assay [1]; 95.7% in assay [2]; 9.82% (active) in assay [3]; 74.2% in assay [4]; 45.1% in assay [5]; 71.8% in assay [6]. Besides, the results for the growth in assay [7] and in assay [8] were 95.1% and 86.3%, respectively.
Regarding `C=C(C)[C@@H]1C[C@@H]2Cc3cc(F)ccc3N1O2`, the growth is 107% in assay [1]; 106% in assay [2]; 104% in assay [3]; 98.6% in assay [4]; 95.6% in assay [5]; 98.2% in assay [6]. The figures for the growth in assay [7] and in assay [8] were 93.9% and 103%, respectively.
`CC(C)(C)c1[nH]nc2c1C(c1cc3ccccc3[nH]c1=O)Nc1cc(C(=O)Nc3ccc(Cl)cc3)ccc1N2` (stereo not drawn): the growth was 40% in assay [1]; 63.9% in assay [2]; 35.4% in assay [3]; 66.3% in assay [4]; 27.8% in assay [5]; 45.6% in assay [6]. Also, the growth in assay [7] was 86.3%; in assay [8], 50.2%.
In the case of `COC(=O)C1CCCN1C(=O)[C@@H]1CCCN1C(=O)[C@H](Cc1c[nH]c2ccccc12)NC(=S)Nc1cc(C(F)(F)F)cc(C(F)(F)F)c1` (stereo partly drawn), the growth in assay [1] was 49.8%; in assay [2], 70.3%; in assay [3], 45%; in assay [4], 69.9%; in assay [5] it was 38.8%; in assay [6], 37.3%. Also, the figures for the growth in assay [7] and in assay [8] were 15% and 25.2%, respectively.
